# Source: PubChem
# Most compounds without a hit are left out; they make up all but 6.5% or so of the library.
# TGFb inhibitor – qHTS for Inhibitors of TGF-b; hit rate 1.2% among 410,000; Potency, µM (doses to about 46.1 µM), inactives show top-dose activity, negative = inhibition, most hits filed as inhibitors; AID 588855, 2011; HepG2 CAGA-GFP TGF-b/SMAD3 reporter, GFP fluorescence, 18 h; TGF-beta stimulated, 500 pg/mL final; note: potency is the fitted concentration of half-maximal effect; % is set by controls: 0 for no effect and ±100 for the full control effect; nearly all actives have a fitted effect of over 65% in size
#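 Per well, imaged GFP fluorescence of HEPG2 CAGA-GFP cells gives the signal; cells get compound, then TGF-beta (500 pg/mL final), 18 h at 37 degrees C; %Activity versus -TGF-beta and +DMSO controls.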
# HepG2 tox – qHTS for Inhibitors of TGF-b: Cytotox Counterscreen. HepG2 CAGA-GFP viability, ATP luminescence, 18 h. Potency, µM (titrated, usually from 46.1 µM), for the others: at the highest dose activity change, negative = cytotoxicity, hits mostly cytotoxic. hit rate 0.76% among 410,000. AID 588856, 2011; note: potency is the fitted concentration of half-maximal effect
#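 HepG2 CAGA-GFP cells (1000/well, DMEM with 1% FBS) received compound, then TGF-beta at 500 pg/mL final, and were incubated 18 hours at 37 degrees C. Viability was read by CellTiter-Glo luminescence. Media-only wells were set as complete cell-killing and DMSO as no toxicity.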
# HT1080-NT tox – qHTS for induction of synthetic lethality in tumor cells producing 2HG: qHTS for the HT-1080-NT fibrosarcoma cell line. hit rate 1.6% among 360,000. AID 686970, 2013. Potency, µM (titrated, usually from 46.1 µM), without a hit: top-dose activity, negative = less viability, most hits filed as cytotoxic. HT-1080-NT fibrosarcoma viability, CellTiter-Glo ATP luminescence, 48 h;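 note: NT is the 2HG producing partner of a matched IDH1 knockdown line; potency is the fitted concentration of half-maximal effect; 0% = DMSO-treated cells and -100% = media-only wells without cells; nearly all actives have a fitted effect of over 55% in size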
#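 Fibrosarcoma NT cells, 750 per well in 5% FBS RPMI, were exposed to compound for 48 hours. Viability: CellTiter-Glo luminescence.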
# Giardia killer – Small Molecules that selectively kill Giardia lamblia: qHTS | Giardia lamblia trophozoite viability | activity change, % at 7.66 µM, hits read low | hit rate 0.15% among 340,000 | AID 540267, 2011; in the data active = activity change below about -80%; inconclusive = between about -30% and that limit;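 note: parasites exposed to compound for two days anaerobically before the ATP read; % is set by controls: 0 for no effect and ±100 for the full control effect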
#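 Trophozoite viability was measured as ATP-dependent luminescence, read 15-30 min after reagent addition. Before that, parasites at 100 cells/well were exposed to compounds for 48 h, anaerobically, at 37 deg C.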
# IL1B secr inh – qHTS for Inhibitors of Inflammasome Signaling: IL-1-beta AlphaLISA Primary Screen; activity change, % at 57.5 µM; THP-1 LPS/ATP IL-1B secretion, AlphaLISA, 16 h; stronger effect = lower value; AID 743279, 2014; hit rate 4.7% among 360,000; in the data active = activity change below about -50%; inconclusive = mostly about -30% to -49%; note: % is set by controls: 0 for no effect and ±100 for the full control effect
#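 THP-1 cells pretreated 1 hr with compounds (up to 57.5 uM final), then stimulated with LPS (250 ng/mL final) plus ATP (1.25 mM final); secreted IL-1B measured by AlphaLISA after 16 hr, decreased signal indicating inhibition.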
# HT1080 IDH1KD tx – qHTS for induction of synthetic lethality in tumor cells producing 2HG: qHTS for the HT-1080-IDH1KD cell line; HT-1080 IDH1 knockdown viability, ATP luminescence, 48 h; Potency, µM (highest dose often 46.1 µM), for inactives: at the top dose activity, negative = toxicity, actives largely listed as cytotoxic; hit rate 2% among 360,000;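 note: potency is the fitted concentration of half-maximal effect; 0% = DMSO wells and -100% = cell-free medium wells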
#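 Viability of IDH1-knockdown HT-1080 fibrosarcoma cells was assessed by CellTiter-Glo after 48 h at 37 °C with titrated compound; concentration-effect curves were classified by fit quality and response size.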
# The depositor's hits bear a star; ? = inconclusive; . = not tested or not shown; ! = a repeat was not active. Unless noted, calls come from the whole dose curve; as a rule, active = well fitted curve in the direction sought with a large enough effect; inconclusive = small, poorly fitted or top-dose-only effect, or another doubt; inactive = no such curve, though single readings can be large; an effect the other way counts as inactive or inconclusive.
SMILES,TGFb inhibitor,HepG2 tox,HT1080-NT tox,Giardia killer,IL1B secr inh,HT1080 IDH1KD tx
O=C1C2CC=CCC2C(=O)N1Nc1ccccc1 (stereo not drawn),1%,14%,21µM*,-1,12,?
CCOC(=O)c1n[nH]n(-c2cc(Cl)cc(Cl)c2)c1=O,-7%,9%,14%,20,5,8%
CN(Cc1cnc2nc(N)nc(N)c2n1)c1ccc(C(=O)NC(CCC(=O)O)C(=O)O)cc1 (stereo not drawn),-27%,0.28µM*,0.23µM*,-6,8,0.0065µM*
C/C(=N/N=C/c1ccccc1O)c1ccccc1O,69%,17%,-7%,-7,7,-6%
Cc1[nH]c2ccccc2c1C(=O)/C=C/c1ccccc1,?,-28%,?,-1,-96*,?
Cc1cc(C)cc(NC(=S)N2CCCC2)c1,1%,-1%,15%,14,12,20%
Cc1ccc(NS(=O)(=O)c2cccc(C(=O)NC3CCN(Cc4ccccc4)CC3)c2)cc1,-17%,-39%,-5%,-14,.,-30%
O=c1[nH]c(-c2ccccn2)nc(C(F)(F)F)c1Br,-5%,-8%,?,1,48,?
COc1cc(/C=C2\SC(N)=NC2=O)ccc1O,?,-1%,?,9,-83*,18µM*
Clc1cccc(Cn2ncc3ccccc32)c1,?,-3%,1%,14,24,0%
CN(C)CC(O)CN1C(=O)N(CN2C(=O)N(CC(O)CN(C)C)C(=O)C2(C)C)C(C)(C)C1=O (stereo not drawn),-3%,-4%,14%,13,16,?
CCCn1c(=O)n(C)c(=O)c2c(SCC(=O)Nc3cc(C)on3)nc(C(C)(C)C)nc21,18µM*,-89%,-24%,-14,-10,-21%
COc1cccc(-c2cnc3cccnn23)c1,0%,6%,-24%,.,-7,-6%
COc1ccc(-c2nc(CSCC(=O)N3CCN(c4ccc(OC)cc4)CC3)c(C)o2)cc1,?,-14%,.,.,.,.
COc1ccc(C)c2sc(N(CCN(C)C)C(=O)c3ccc4ccccc4c3)nc12,-5%,-30%,?,-13,-54*,-23%
O=C(Oc1ccc2c(c1)OCC2=O)c1ccc(Cl)cc1,6%,-1%,7%,2,-7,20%
Cc1ccc2nc(-c3ccc(NC(=S)NC(=O)C(C)C)cc3)sc2c1,-2%,0%,2.8µM*,-10,?,1.6µM*
CC1CCCC(C)N1S(=O)(=O)c1ccc(NC(=O)CNC2CCCC2)cc1 (stereo not drawn),-2%,-10%,-24%,10,-8,?
CCn1c(-c2ccccc2)csc1=Nc1ccc(O)cc1,-27%,-26%,-6%,-7,-95*,-15%
COc1ccc(-n2nnnc2S(=O)(=O)CC(=O)N2CCCCC2)cc1,?,13µM*,21µM*,3,-110*,21µM*
COc1ccccc1-c1cc(C(=O)N/N=C/c2ccc(C)o2)c2ccccc2n1,1%,-17%,-11%,?,44,?
COC(=O)c1cccc(NC2CC(=O)N(c3ccc(OC)c(OC)c3)C2=O)c1 (stereo not drawn),-9%,5µM*,-2%,9,10,1%
CC(C)Oc1ccc(F)cc1-c1cc(C(=O)N2CCc3ccccc3C2)[nH]n1,14µM*,-33%,-19%,.,-21,-22%
CC(C)(C)n1nnnc1C(c1cc2cc3c(cc2[nH]c1=O)OCCO3)N1CCSCC1 (stereo not drawn),7%,-17%,-1%,4,-51*,12%
Cc1ccc(Cl)cc1NS(=O)(=O)c1ccc2oc(=O)c3ncn(C)c3c2c1,16µM*,10µM*,.,.,.,.
SMILES,TGFb inhibitor,HepG2 tox,HT1080-NT tox,Giardia killer,IL1B secr inh,HT1080 IDH1KD tx
COc1ccc(C(=O)/C=C/c2cn(CC(O)CN3CCCCCC3)c3ccccc23)cc1OC (stereo not drawn),?,-93%,.,.,.,.
CCOc1cc(CNCCO)cc(Br)c1OCc1ccc(Cl)cc1,?,-110%,?,5,-16,?
Oc1ccc(N=Cc2ccc(OCc3ccccc3)cc2)cc1,11µM*,-106%,?,-1,24,?
COc1ccc2nc(SCC(=O)NC3CCCC3)c(C)cc2c1,?,0%,?,-13,65,5.8µM*
COc1ccc(N2CCN(c3ccnc4cc(Cl)ccc34)CC2)cc1,12%,6%,1%,-2,-56*,8%
O=C(N/N=C/c1cccc(O)c1)c1cc(-c2ccc3c(c2)OCO3)n[nH]1,-5%,-29%,?,3,-11,?
CC(C)C(=O)NCCc1nc2ccccc2n1CCc1ccccc1,1%,4%,1%,2,-63*,25%
CN(C)CCNc1ccc(-c2nn(C)c(=O)c3ccccc23)cc1[N+](=O)[O-],-8%,-11%,-2%,7,-4,15%
Oc1ccc(Nc2nc(Cl)nc(NCc3ccco3)n2)cc1,4%,-29%,-7%,-21,-109*,-5%
COc1ccc(-c2nc(SCC(=O)Nc3ccc4c(c3)OCCO4)c(-c3ccccc3)[nH]2)cc1,?,-22%,.,.,.,.
Cc1cccc(/C=C/C(=O)c2cc(Br)ccc(=O)c2O)c1,?,-29%,?,11,?,?
Cc1cc(Nc2ccccc2Cl)c2ccccc2n1,?,-29%,-10%,-18,-96*,-4%
CCN1CCN(C(CC(C)C)c2nnnn2CS(=O)(=O)c2ccc(C)cc2)CC1 (stereo not drawn),-6%,2%,-15%,15,-73*,1%
Cc1ccc2ncnc(Oc3ncccc3[N+](=O)[O-])c2c1,?,-72%,-5%,-11,0,-6%
COCC(=O)Nc1ccc(N2CCOCC2)c(S(=O)(=O)Nc2ccc(OC)cc2)c1,-7%,-16%,-16%,12,0,-19%
Fc1ccc(Nc2c(-c3ccco3)nc3ccccn23)cc1,?,-23%,1%,10,-64*,0%
